Values joined by “and” are separate entries in the source; they are usually repeats but may differ in a detail not shown here. Identical values can stand only once. Out of some 5,500 compounds screened, about 2,000 (36%) were called active. Roughly 18% stayed inconclusive and do not appear here. No stated cut-off is given here; in the data, active means normalized growth mostly below about 0.91 (no sharp cut-off); inconclusive means no clear call, values can overlap the other calls; inactive means mostly above about 0.92. This is one part of the list.
Assay: chemical genetic growth profiling, strain panel (AID 1159580);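 further: tested at 20 µM; growth read once vehicle control cultures reached saturation at 30 °C; 1 = growth at the plate median or of vehicle wells; lower values mean less growth of the strain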
Details: S. cerevisiae deletion strains, growth OD

Measured: normalized growth

COc1cc2c(cc1OC)-c1cc3ccc(OC)c(OC)c3c[n+]1CC2
inactive: locus YAL013W, strain DEP1, hits give low values 0.993 | locus YAL021C, strain ccr4, hits give low values 0.988 | locus YAL026C, strain drs2, hits give low values 0.987 | locus YAL030W, strain snc1, hits give low values 0.988 | locus YBL061C, strain skt5, hits give low values 0.988 | locus YBR009C, strain hhf1, hits give low values 0.984 | locus YBR021W, strain FUR4, hits give low values 0.977 and 1.02 | locus YBR023C, strain chs3, hits give low values 0.983 | locus YBR171W, strain sec66, hits give low values 0.971 | locus YBR229C, strain ROT2, hits give low values 0.979 and 1 | locus YBR231C, strain swc5, hits give low values 0.981 | locus YBR279W, strain paf1, hits give low values 0.979 | locus YCL011C, strain gbp2, hits give low values 0.991 | locus YCL016C, strain dcc1, hits give low values 0.978 | locus YCL029C, strain bik1, hits give low values 0.991 and 1.01 | locus YCL061C, strain MRC1, hits give low values 0.989 | locus YCL069W, strain vba3, hits give low values 0.988 | locus YCR088W, strain abp1, hits give low values 0.98 | locus YDL005C, strain med2, hits give low values 0.975 | locus YDL035C, strain GPR1, hits give low values 1.1 and 0.985 | locus YDL040C, strain nat1, hits give low values 0.988 | locus YDL074C, strain BRE1, hits give low values 1.05 and 1.02 | locus YDL101C, strain DUN1, hits give low values 0.982 and 1.03 | locus YDL134C, strain PPH21, hits give low values 0.989 and 0.983 | locus YDL185W, strain tfp1, hits give low values 0.988 and 1.03 | locus YDL192W, strain arf1, hits give low values 0.991 and 1.01 | locus YDR001C, strain nth1, hits give low values 0.982 | locus YDR069C, strain doa4, hits give low values 0.976 | locus YDR101C, strain arx1, hits give low values 0.985 and 1.02 | locus YDR137W, strain rgp1, hits give low values 0.97 | locus YDR150W, strain NUM1, hits give low values 0.992 and 1.01 | locus YDR159W, strain sac3, hits give low values 0.999 | locus YDR162C, strain NBP2, hits give low values 1.01 and 1 | locus YDR195W, strain ref2 0.921 | locus YDR297W, strain sur2, hits give low values 0.984 | locus YDR318W, strain mcm21, hits give low values 0.987 and 1.01 | locus YDR334W, strain swr1, hits give low values 0.986 | locus YDR335W, strain msn5, hits give low values 0.99 | locus YDR388W, hits give low values 0.99 and 1.02 | locus YDR392W, strain spt3, hits give low values 1.01 | locus YDR502C, strain sam2, hits give low values 0.985 and 1.01 | locus YEL003W, strain gim4, hits give low values 0.99 | locus YEL037C, strain rad23, hits give low values 0.987 | locus YEL061C, strain CIN8 (second series), hits give low values 0.967 | locus YEL061C, strain CIN8, hits give low values 0.99 and 1.01 | locus YER015W, strain faa2, hits give low values 0.989 | locus YER016W, strain bim1, hits give low values 0.987 | locus YER110C, hits give low values 0.983 and 1.02 | locus YER111C, strain swi4, hits give low values 0.97 | locus YER155C, strain BEM2 (second series), hits give low values 0.909 | locus YER155C, strain BEM2, hits give low values 0.994 and 1.01 | locus YER167W, strain BCK2, hits give low values 0.977 and 0.997 | locus YFR010W, strain ubp6, hits give low values 0.969 | locus YGL078C, strain dbp3, hits give low values 0.991 and 1.01 | locus YGL086W, strain mad1, hits give low values 0.952 and 0.998 | locus YGL167C, strain pmr1, hits give low values 0.981 | locus YGL173C, strain kem1, hits give low values 0.98 | locus YGL227W, strain vid30, hits give low values 0.974 | locus YGL240W, strain doc1, hits give low values 0.969 | locus YGL248W, strain PDE1, hits give low values 0.983 and 1.02 | locus YGL253W, strain hxk2, hits give low values 0.996 | locus YGR078C, strain PAC10, hits give low values 1.01 | locus YGR135W, strain pre9, hits give low values 1 and 1.01 | locus YGR229C, strain SMI1, hits give low values 1.02 | locus YGR252W, strain gcn5, hits give low values 0.952 and 1.02 | locus YHR013C, strain ard1, hits give low values 0.966 | locus YHR027C, strain rpn1, hits give low values 0.975 | locus YHR030C, strain SLT2, hits give low values 0.989 and 1.04 and 1 | locus YHR079C, strain IRE1 (second series), hits give low values 0.991 and 1.02 | locus YHR079C, strain IRE1, hits give low values 1.03 | locus YHR094C, strain hxt1, hits give low values 0.991 and 1.02 | locus YHR129C, strain ARP1, hits give low values 0.987 and 1.01 | locus YHR142W, strain chs7, hits give low values 1.02 | locus YHR200W, strain rpn10, hits give low values 0.987 and 1 | locus YIL066C, strain RNR3, hits give low values 0.973 and 0.985 | locus YIL073C, strain SPO22, hits give low values 0.95 and 1.04 | locus YIL125W, strain kgd1, hits give low values 0.996 and 1.01 | locus YIR030C, strain dcg1, hits give low values 0.989 and 1.01 | locus YJL092W, strain hpr5, hits give low values 0.979 | locus YJL095W, strain BCK1 (second series), hits give low values 0.973 | locus YJL095W, strain BCK1, hits give low values 1 and 1.02 and 1.05 | locus YJL115W, strain asf1, hits give low values 0.975 | locus YJL129C, strain trk1, hits give low values 0.96 | locus YJL134W, strain LCB3, hits give low values 0.97 and 1 | locus YJL154C, strain vps35, hits give low values 0.98 | locus YJL164C, strain tpk1, hits give low values 0.98 | locus YJL166W, strain qcr8, hits give low values 0.974 | locus YJL168C, strain set2, hits give low values 0.989 and 1.02 | locus YJL187C, strain SWE1 (second series), hits give low values 0.997 and 1.05 | locus YJR043C, strain POL32, hits give low values 0.998 and 0.991 | locus YJR066W, strain TOR1, hits give low values 0.965
